# Tau fluor cs = counter-screen for tau fibril formation inhibitors | Potency, µM (series often up to 57.7 µM), for inactives: at the top dose activity change, negative = decrease | tau K18 P301L Alexa594 fluorescence, heparin fibrillization | hit rate 0.93% among 280,000; further: nearly all actives have a fitted effect of over 55% in size
#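 Human K18 P301L tau (15 uM unlabeled plus 0.24 uM Alexa 594-labeled, final) in 100 mM sodium acetate pH 7 was mixed with compound and 20 uM heparin and incubated 6 hr at 37 C.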
# PLK1 PBD inh = blocks phosphopeptide binding to human PLK1 polo-box domain; Potency, µM, for the others: max response, negative = inhibition, hits mostly inhibitors; hit rate 2.8% among 360,000; AID 720504; Plk1 PBD binding of FITC phosphopeptide, fluorescence polarization; P53350; further: series mostly up to about 57 µM; nearly all actives have a fitted effect of over 65% in size
# Sfp inh = Sfp phosphopantetheinyl transferase inhibition | Biochemical Sfp PPTase activity, qHTS | hit rate 3.5% among 310,000 | Q9F4F7 | Potency, µM, inactives show largest response in the series, negative = inhibition, most hits filed as inhibitors | AID 1490;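 further: the enzyme is Sfp with the accession as filed and its product quenches rhodamine fluorescence; 0% = enzyme reaction without inhibitor and -100% = no enzyme wells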
#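 Fluorescence-quenching assay: 15 nM Sfp-PPTase preincubated 15 min at room temperature with compound, then 5 uM rhodamine-CoA and 12.5 uM BHQ-2-labelled YbbR peptide added. Fluorescence (ex 525/em 598 nm) read at start and after 30 min; difference gives rate.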
# Tau fibril ThT = tau fibrillization inhibition (ThT binding) | hit rate 2.1% among 270,000 | Potency, µM (doses to about 57.4 µM), inactives show at the highest dose activity, negative = inhibition, actives largely listed as inhibitors | recombinant tau K18 P301L (four-repeat tau fragment), heparin-induced fibrillization, ThT fluorescence | P10636; further: nearly all actives have a fitted effect of over 55% in size
# Target sequence (P10636 561-689 P618L limits assumed): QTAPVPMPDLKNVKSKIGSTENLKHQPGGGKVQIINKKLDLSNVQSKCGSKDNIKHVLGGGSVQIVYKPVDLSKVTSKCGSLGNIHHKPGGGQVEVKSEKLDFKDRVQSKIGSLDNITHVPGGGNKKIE
#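 Heparin-induced fibrillization of the P301L-mutant K18 repeat-domain fragment of human tau was followed by ThT binding in quantitative high-throughput format.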
# Tau fibril FP = inhibitors of human tau fibril formation; P10636; K18 P301L tau heparin fibrillization, Alexa594 FP, 6 h; Potency, µM (series often up to 57.7 µM), without a hit: top-dose activity, negative = inhibition, hits mostly inhibitors; hit rate 0.39% among 280,000; further: nearly all actives have a fitted effect of over 55% in size
#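 FP of Alexa 594-tau after heparin (20 uM) induction. Substrate: human K18 P301L, 15 uM unlabeled, 0.24 uM labeled. Buffer 100 mM sodium acetate pH 7. 6 hr, 37 C.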
# VDR inhibitor = vitamin D3 receptor (human) inhibition; P11473; VDR-SRC2-3 peptide fluorescence polarization, 2 h; Potency, µM, for inactives: max response, negative = inhibition, most hits filed as inhibitors; hit rate 0.93% among 400,000
#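 The screen uses fluorescence polarization to detect compounds that interfere with recruitment of the SRC2-3 coactivator peptide to VDR; plates are read after 2 h at room temperature.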
# An asterisk follows results filed as active; ? = inconclusive; . = no result given. Only some compounds are listed: those with a hit (about 6% of all), similar ones and a draw of the others. The call rests on the fitted dose curve; in most records, active means well fitted curve in the direction sought with a large enough effect; inconclusive means small, poorly fitted or top-dose-only effect, or another doubt; inactive means no such curve, though single readings can be large; an effect the other way counts as inactive or inconclusive. Unless noted, on the % scale 0 is the no-effect control and ±100 the full control effect; potency means the concentration at half of the fitted maximal effect.
SMILES,Tau fluor cs,PLK1 PBD inh,Sfp inh,Tau fibril ThT,Tau fibril FP,VDR inhibitor
N#CC(C#N)=C1NC(N)=C(C#N)C(c2ccccc2)=C1C#N,.,.,56.2µM*,.,.,.
Cc1[nH]n(-c2ccc(Cl)cc2)c(=O)c1/C=N/c1nnc(-c2ccccc2)s1,-6.3%,-0.2%,19.0%,-11.3%,6.7%,5.1%
Fc1ccc2nc(Nc3nc4c(F)cc(F)cc4s3)sc2c1,?,-4.6%,-14.5%,?,-17.5%,-4.4%
COc1ccc(-n2c(=O)cnc3cnc(N(C)C)nc32)cc1,.,.,15.5%,.,.,1.2%
Cc1ccc(NN2C(=O)C=CC2=O)cc1,2.1%,0.7%,15.9%,4.4%,1.4%,-3.6%
COc1ccc2nc(NC(=O)c3nc(SCc4cccc(C)c4)ncc3Cl)sc2c1,-2.8%,.,.,-0.8%,-7.6%,1.2%
Cc1cc(C)n(-c2nc3ccccc3nc2Nc2ccc3c(c2)OCO3)n1,?,1.6%,7.2%,-7.8%,?,3.8%
C/C(=N\NC(=O)c1cccc(N/N=C(\C)c2ccc([N+](=O)[O-])cc2)c1)c1ccc([N+](=O)[O-])cc1,?,-22.4%,0.1%,0.501µM*,7.3%,-12.0%
CC1(C(=O)Nc2ccccc2Br)CCN1C(=O)Cc1ccccc1Cl (stereo not drawn),.,-4.6%,.,.,.,.
CCCCN(CC)C(=O)C1CCCN(c2ncnc3c2nc2n3CCCCC2)C1 (stereo not drawn),-2.7%,.,.,-1.6%,1.5%,7.3%
CCOc1c(O)ccc(/C=C2\SC(=S)NC2=O)c1[N+](=O)[O-],?,29.9µM*,11.2µM*,10µM*,?,?
Cc1cc(C)nc(SCC(=O)c2ccc([N+](=O)[O-])cc2)n1,-17.6%,21.2µM*,44.7µM*,?,3.8%,-28.0%
CCOc1ccccc1CNC(=O)CN1C(=O)CCCc2ccccc21,-7.1%,.,.,-4.9%,-4.9%,25.4%
O=C(COc1ccccc1[N+](=O)[O-])Nc1ccccc1N1CCCC1,-21.4%,-10.8%,20µM*,-8.2%,15.0%,-10.8%
Cn1c(=O)c2c(nc(SCc3cccnc3)n2Cc2ccccc2)n(C)c1=O,-9.4%,-20.0%,79.4µM*,-7.7%,-2.7%,-2.7%
C=Cc1ccc(CN2C(=O)N(c3ccc(CC)cc3)S(=O)(=O)c3ccccc32)cc1,-1.0%,.,.,12.8%,?,-3.9%
O=c1[nH][nH]c(C(F)(F)F)c1C=Nc1ccccc1,1.2%,-1.6%,24.2%,1.3%,0.4%,-1.7%
CN1CCN(c2ncc3nc(-c4cc(F)cc(F)c4)c(=O)n(CCC#N)c3n2)CC1,.,.,-28.7%,.,.,22.4µM*
CCc1c(C)sc(NC(=O)CC#N)c1C#N,-14.6%,?,31.6µM*,?,-6.7%,-0.5%
O=C(c1ccco1)N1CCC2(CC1)CCN(C(c1ccccc1)c1ccccc1)CC2,.,.,0.8%,.,.,?
Cc1ccc([C@H]2N[C@]3(CCCN(Cc4ccc(F)cc4)C3=O)[C@H]3C(=O)N(C)C(=O)[C@@H]23)cc1,.,-3.3%,.,.,.,.
OCCN1CCN(c2nc(NCc3ccco3)c3ccccc3n2)CC1,-8.1%,-8.2%,2.5%,-9.3%,-9.6%,-14.9%
Cc1ccc(NC(=O)c2cccc(S(=O)(=O)Nc3c(C)n(C)n(-c4ccccc4)c3=O)c2)cc1C,.,2.9%,.,.,.,-5.7%
Cc1ncc(CO)c(/C=N/NC(=O)c2ccccc2Br)c1O,-10.7%,-1.1%,16.4%,-7.3%,0.3%,-0.4%
COc1ccc(Oc2nc(-c3ccccn3)nc3ccccc23)cc1,-28.3%,1.3%,39.8µM*,?,-10.2%,0.6%
Cc1cc2nc(-c3ccc(SCc4ccc(C(=O)O)cc4)nc3)[nH]c2cc1C,-8.6%,18.9µM*,22.4µM*,-9.1%,-7.9%,0.6%
CCOc1ccc(-n2c(N)c(C(=O)N3CCN(C)CC3)sc2=S)cc1,5.1%,-8.3%,14.0%,-1.2%,-0.8%,-3.1%
CC1(C)CC(=O)C(=Cc2cn(CCC#N)nc2-c2ccc(F)cc2)C(=O)C1,2.3%,3.36µM*,56.2µM*,?,-12.6%,?
COc1ccc(NC(=O)CN(C)C(=O)/C=C/c2ccc(OCc3ccccc3)cc2)cc1,.,29.9µM*,26.9%,.,.,-16.4%
COCCCn1c(C(=O)Nc2ccc3c(c2)OCO3)cc2c(=O)n3ccccc3nc21,.,2.99µM*,-13.2%,.,.,?

# Bioassay records from PubChem.
